The text below walks through data of PubChem BioAssay (NCI).

Test systems include NCI-H23 lung; NCI-H226 lung; NCI-H322M lung; HOP-62 NSCLC; NCI-H460 lung; HOP-92 NSCLC; NCI-H522 lung; A549/ATCC NSCLC; 786-0 renal; COLO 205 colon; DU-145 prostate; K-562 leukemia; MALME-3M melanoma; MDA-MB-231 breast; RXF 393 renal; SF-268 CNS; SF-295 CNS; SF-539 CNS; UACC-257 melanoma; M14 melanoma.
What all share (test): NCI-60 one-dose screen, 48 h (100 = growth as untreated, 0 = no growth, -100 = all killed)
What all share (conditions): 10 µM unless noted

This is part of a sample that, as a whole, favours compounds with a hit. Of some 83,000 tested, about 20% had one in any assay.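 A percent growth of 40 corresponds to 60% growth inhibition; 0 means no net growth; -100 means all cells died. Active threshold: below 10.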 Unmarked numbers belong to inactive results. Active and inactive are the calls of the source.

Regarding `C#Cc1cccc(NC(=O)C2CCCN(C(=O)CCl)C2)c1` (stereo not given), the growth is -27% [8.25 µM] (active) with NCI-H23 lung; 1.82% [8.25 µM] (active) with NCI-H226 lung; 111% [8.25 µM] in the experiment on NCI-H322M lung; 87.8% [8.25 µM] in the experiment with HOP-62 NSCLC; 97.5% [8.25 µM] with NCI-H460 lung; 98.3% [8.25 µM] with HOP-92 NSCLC. The growth with NCI-H522 lung is -53.6% [8.25 µM] (active); in the experiment on A549/ATCC NSCLC, 86.1% [8.25 µM]; with 786-0 renal, 89.5% [8.25 µM]; with COLO 205 colon, 27.2% [8.25 µM]; in the experiment on DU-145 prostate, 102% [8.25 µM]; in the experiment with K-562 leukemia, 20.2% [8.25 µM]. Also, the growth in the experiment on MALME-3M melanoma is 3.83% [8.25 µM] (active); in the experiment on MDA-MB-231 breast, 81.5% [8.25 µM]; in the experiment with RXF 393 renal, 67% [8.25 µM]; with SF-268 CNS, 78.3% [8.25 µM]; in the experiment with SF-295 CNS, 85.4% [8.25 µM]; in the experiment on SF-539 CNS, 79.9% [8.25 µM]. For the same compound, the figures for the growth with UACC-257 melanoma and in the experiment with M14 melanoma were 79.7% [8.25 µM] and 20.6% [8.25 µM], respectively.
In the case of `C=C(C)[C@@H]1CC[C@]2(C(=O)N3CCCNCC3)CC[C@]3(C)[C@H](CC[C@@H]4[C@@]5(C)CCC(=O)C(C)(C)[C@@H]5CC[C@]43C)[C@@H]12`, the growth was 98.4% in the experiment on NCI-H23 lung; 90.7% with NCI-H226 lung; 102% with NCI-H322M lung; 92.9% in the experiment with HOP-62 NSCLC; 97.7% in the experiment with NCI-H460 lung; 48.4% in the experiment with HOP-92 NSCLC. Besides, the growth in the experiment with NCI-H522 lung is 101%; in the experiment with A549/ATCC NSCLC it was 86.2%; in the experiment on 786-0 renal it was 94.9%; with COLO 205 colon, 101%; in the experiment on DU-145 prostate, 93.6%; in the experiment with K-562 leukemia, 78.4%. In addition, the growth in the experiment with MALME-3M melanoma was 99.3%; in the experiment on MDA-MB-231 breast it was 88.7%; in the experiment with RXF 393 renal it was 81.9%; in the experiment with SF-268 CNS it was 84.9%; in the experiment with SF-295 CNS, 104%; in the experiment on SF-539 CNS, 99.9%. The growth with UACC-257 melanoma was 98.4%; in the experiment on M14 melanoma, 100%.
With `O=C1/C(=C\c2ccc(Br)o2)SC(=S)N1CCc1ccc(O)cc1`, the growth was 49.7% with NCI-H23 lung; 97.3% in the experiment on NCI-H226 lung; 88.3% in the experiment on NCI-H322M lung; 83.5% in the experiment with HOP-62 NSCLC; 107% in the experiment on NCI-H460 lung; 55.3% in the experiment on HOP-92 NSCLC. Further, the growth in the experiment on NCI-H522 lung was 37.8%; in the experiment on A549/ATCC NSCLC, 100%; in the experiment with 786-0 renal, 78.7%; in the experiment on COLO 205 colon it was 97.8%; with DU-145 prostate, 43%; in the experiment with K-562 leukemia it was 65.6%. For the same compound, the growth is 69% in the experiment on MALME-3M melanoma; 53.2% with MDA-MB-231 breast; 51.9% with RXF 393 renal; 96% with SF-268 CNS; 94.9% with SF-295 CNS; 52.3% in the experiment on SF-539 CNS. Also, the figures for the growth in the experiment on UACC-257 melanoma and with M14 melanoma were 77.2% and 73.7%, respectively.
`CC1(C)C(=O)/C(=C\c2ccccn2)C[C@]2(C)[C@H]3CC[C@@H]4[C@@H](C(=O)/C=C/c5ccccn5)CC[C@@]4(C)[C@]3(C)CC[C@@H]12`: the growth in the experiment on NCI-H23 lung is -49.2% (active); with NCI-H226 lung, -33.8% (active); in the experiment on NCI-H322M lung, 21.3%; in the experiment on HOP-62 NSCLC, -26.7% (active); in the experiment with NCI-H460 lung, -36.2% (active); in the experiment with HOP-92 NSCLC, -31.9% (active). Besides, the growth was -23.3% (active) in the experiment with NCI-H522 lung; 5.27% (active) in the experiment with A549/ATCC NSCLC; -69.4% (active) in the experiment with 786-0 renal; -34.4% (active) with COLO 205 colon; -77.1% (active) in the experiment with DU-145 prostate; 0.811% (active) with K-562 leukemia. Moreover, the growth with MALME-3M melanoma was -35.8% (active); in the experiment with MDA-MB-231 breast, -60% (active); in the experiment with RXF 393 renal, -90.7% (active); in the experiment on SF-268 CNS, 9.75% (active); in the experiment on SF-295 CNS it was -77.9% (active); in the experiment on SF-539 CNS, -43.5% (active). Moreover, the growth in the experiment on UACC-257 melanoma is 7.39% (active); in the experiment on M14 melanoma, 3.45% (active).
For the compound `CCc1nnc(NC(=O)c2ccoc2COc2ccccc2)s1`, the growth in the experiment with NCI-H23 lung is 57.9%; with NCI-H226 lung it was 74.3%; in the experiment on NCI-H322M lung it was 86.9%; in the experiment on HOP-62 NSCLC it was 56.3%; in the experiment with NCI-H460 lung, 27%; in the experiment with HOP-92 NSCLC, 74.8%. Moreover, the growth is 38.6% with NCI-H522 lung; 62.1% in the experiment on A549/ATCC NSCLC; 72.2% with 786-0 renal; 44.2% in the experiment on COLO 205 colon; 75.4% in the experiment on DU-145 prostate; 12.3% with K-562 leukemia. Also, the growth in the experiment with MALME-3M melanoma is 47.5%; in the experiment on MDA-MB-231 breast, 55.9%; in the experiment on RXF 393 renal, 54.2%; in the experiment on SF-268 CNS, 66.7%; with SF-295 CNS it was 36.1%; with SF-539 CNS it was 43.5%. Moreover, the growth with UACC-257 melanoma was 76.9%; in the experiment on M14 melanoma, 11.7%.
For the compound `COc1cc(-c2c(C#N)c(-c3cccs3)nc3c2c(-c2ccccc2)nn3-c2ccccc2)ccc1O`, the growth in the experiment with NCI-H23 lung was 98.4%; in the experiment with NCI-H226 lung, 91.2%; with NCI-H322M lung, 96.6%; in the experiment on HOP-62 NSCLC, 74.5%; in the experiment on NCI-H460 lung, 77.5%; with HOP-92 NSCLC it was 93.5%. Besides, the growth in the experiment with NCI-H522 lung is 69.8%; with A549/ATCC NSCLC, 58.3%; with 786-0 renal it was 85.4%; in the experiment on COLO 205 colon it was 89.7%; in the experiment with DU-145 prostate, 85.6%; in the experiment with K-562 leukemia, 66.2%. In addition, the growth with MALME-3M melanoma was 87.2%; in the experiment on MDA-MB-231 breast it was 87.8%; in the experiment with RXF 393 renal, 94.4%; with SF-268 CNS, 80.4%; in the experiment with SF-295 CNS, 98.2%; in the experiment on SF-539 CNS, 93.5%. The growth in the experiment with UACC-257 melanoma is 81.3%; with M14 melanoma, 89.3%.
Turning to `CCN1CCN(C(=O)[C@]23CCC(C)(C)C[C@@H]2C2=CC[C@@H]4[C@@]5(C)C/C(=C/c6cccnc6)C(=O)C(C)(C)[C@@H]5CC[C@@]4(C)[C@]2(C)CC3)CC1`, the growth with NCI-H23 lung is 27.1%; in the experiment with NCI-H226 lung, 32.9%; in the experiment with NCI-H322M lung, 62.3%; with HOP-62 NSCLC it was 44.5%; in the experiment on NCI-H460 lung it was 12.1%; in the experiment on HOP-92 NSCLC it was 9.8% (active). Further, the growth was 28.4% with NCI-H522 lung; 13.5% in the experiment on A549/ATCC NSCLC; 50.2% in the experiment on 786-0 renal; 25.9% in the experiment with COLO 205 colon; 50% in the experiment with DU-145 prostate; 6.69% (active) in the experiment with K-562 leukemia. Moreover, the growth in the experiment with MALME-3M melanoma is 30.3%; with MDA-MB-231 breast, 40.7%; in the experiment with RXF 393 renal it was -7.84% (active); in the experiment with SF-268 CNS it was 37.6%; with SF-295 CNS, 16.7%; in the experiment on SF-539 CNS it was 41.5%. In addition, the growth is 3.05% (active) in the experiment on UACC-257 melanoma and 34.4% in the experiment on M14 melanoma.
In the case of `O=C(/C=C/c1cccc2ccccc12)Nc1ncc(Cc2ccccc2)s1`, the growth is 22.1% with NCI-H23 lung; 28.4% in the experiment on NCI-H226 lung; 12.5% in the experiment with NCI-H322M lung; 28.7% in the experiment on HOP-62 NSCLC; 2.17% (active) with NCI-H460 lung; 70.3% with HOP-92 NSCLC. Further, the growth in the experiment on NCI-H522 lung was 34.5%; in the experiment with A549/ATCC NSCLC it was 19.5%; in the experiment with 786-0 renal it was 34.3%; in the experiment on COLO 205 colon it was 12.1%; with DU-145 prostate, 21.2%; in the experiment with K-562 leukemia, 8.6% (active). Also, the growth in the experiment with MALME-3M melanoma was 21.7%; in the experiment on MDA-MB-231 breast, 25%; in the experiment on RXF 393 renal, -10% (active); in the experiment on SF-268 CNS it was 50.8%; in the experiment with SF-295 CNS it was -40.1% (active); with SF-539 CNS, -24.4% (active). Further, the growth was 60.8% in the experiment on UACC-257 melanoma and -21.3% (active) in the experiment with M14 melanoma.
